# Measured values reported in PubChem BioAssay AID2653 (National Center for Advancing Translational Sciences (NCATS), 2010).
# Records with an inconclusive call do not appear. Calls of active or inactive are those of the source. Calls come from the whole dose curve; as a rule, active = well fitted curve in the direction sought with a large enough effect; inconclusive = small, poorly fitted or top-dose-only effect, or another doubt; inactive = no such curve, though single readings can be large or run the other way.
# Experiment: Secondary Assay for Activators of Human Pyruvate Kinase M2 isoform - Cell Titer Glo Cytotoxicity for Probe SAR; note: % of control where 0% means no effect
# Conditions: HeLa viability, CellTiter-Glo ATP luminescence, 24 h; series mostly up to 58.2 µM; activity change, negative = cytotoxicity: at the top concentration
# In short: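 HeLa cells, 500 per well, plated 24 h then exposed to compound 24 h at 37 C. Total ATP by CellTiter-Glo luminescence after 10 min at room temperature; doxorubicin control.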
row,SMILES,"activity change, negative = cytotoxicity"
1,Cc1ccccc1OC1=NS(=O)(=O)c2ccccc21,2.36% (inactive)
2,CC(=O)N1CCc2cc(S(=O)(=O)Nc3ccc(C)c(C)c3)ccc21,-12.7% (inactive)
3,N#Cc1ccc(NS(=O)(=O)c2ccc3c(c2)CCC(=O)N3)cc1,0.329% (inactive)
4,Cc1ccc(N(C)S(=O)(=O)c2ccc3c(c2)CCC(=O)N3)cc1C,-13.9% (inactive)
5,O=C1CCc2cc(S(=O)(=O)Nc3ccc(F)c(Cl)c3)ccc2N1,-9.53% (inactive)
6,Cc1ccc(N2C(=O)c3ccccc3C2=O)c(C)c1,-18.8% (inactive)
7,Cc1ccc(NS(=O)(=O)c2ccc3c(c2)CCO3)cc1C,13.2% (inactive)
8,O=C1CCc2cc(S(=O)(=O)Nc3ccccc3F)ccc2N1,-28.6% (inactive)
9,Cc1ccc(NS(=O)(=O)c2ccc(-c3ccccc3)cc2)cc1C,1.34% (inactive)
10,O=C1CCc2cc(S(=O)(=O)Nc3cccc(C(F)(F)F)c3)ccc2N1,-44.3% (inactive)
11,CNc1cccc(S(=O)(=O)N2CCN(S(=O)(=O)c3ccc4c(c3)OCCO4)CC2)c1,-2.61% (inactive)
12,Cc1cc(N2C(=O)c3ccccc3C2=O)n[nH]1,-28.2% (inactive)
13,O=C1c2ccccc2C(=O)N1c1ccc(Cl)cc1,-19.6% (inactive)
14,O=C1c2ccccc2C(=O)N1c1ncccc1O,2.59% (inactive)
15,O=C1CCc2cc(S(=O)(=O)NCc3ccccc3)ccc2N1,-12.7% (inactive)
16,Cc1ccc(NS(=O)(=O)c2cc3c(cc2C)NC(=O)CO3)cc1C,-0.698% (inactive)

row,SMILES,"activity change, negative = cytotoxicity"
1,O=S1(=O)N=C(Oc2ccc(Cl)cc2)c2ccccc21,2.68% (inactive)
2,O=C1CCc2cc(S(=O)(=O)Nc3ccc4ccccc4c3)ccc2N1,-30.1% (inactive)
3,O=C1c2ccccc2C(=O)N1c1cccc(O)c1,-3.73% (inactive)
4,O=C1c2ccccc2C(=O)N1c1ccncc1,-39.8% (inactive)
5,COc1ccc(-c2nc3cccc(C)n3c2Nc2ccc(C)cc2)cc1,-17% (inactive)
6,Cc1ccc(NS(=O)(=O)c2ccc3c(c2)CC(=O)N3C)cc1C,-16% (inactive)
7,Cc1ccc(NS(=O)(=O)c2ccc3c(c2)CCC(=O)N3)cc1Cl,-17.7% (inactive)
8,O=S1(=O)N=C(Oc2ccccc2Cl)c2ccccc21,-12.1% (inactive)
9,Cc1ccc(OC2=NS(=O)(=O)c3ccccc32)cc1,5.54% (inactive)
10,Cc1ccc(NS(=O)(=O)c2ccc3c(c2)CCN(C(=O)C(F)(F)F)C3)cc1C,-3.41% (inactive)
11,Cc1ccc(NS(=O)(=O)c2ccc3c(c2)CCC(=O)N3)cc1C,-10.7% (inactive)
12,Cc1ccc(-c2nc3cccc(C)n3c2Nc2ccc(F)cc2)o1,-26% (inactive)
13,Cc1ccc(NS(=O)(=O)c2ccc3c(c2)oc(=O)n3C)cc1C,-9.4% (inactive)
14,Cc1ccc(-c2nc3ccc(Cl)cn3c2Nc2ccccc2)o1,-21% (inactive)
15,Nc1cc(S(=O)(=O)N2CCN(S(=O)(=O)c3ccc4c(c3)OCCO4)CC2)ccn1,-8.75% (inactive)
16,O=C1CCc2cc(S(=O)(=O)Nc3ccc4c(c3)CCC4)ccc2N1,-21.2% (inactive)
